The structures appear in SMILES notation. Values joined by “and” are separate entries in the source; they are usually repeats but may differ in a detail not shown here. Identical values can stand only once. Results filed as inconclusive are left out. Active and inactive are the calls of the source. The calls were made as follows, unless noted: active = hit-call score of the fitted dose curve at least 0.9, where 1 is the maximum; inconclusive = response in the unintended direction; inactive = score below 0.9.

Test [1] concerns the target mouse Estrogen Receptor alpha (Era), Esr1 (gene 13982) (UniProt P19785). The experiment in a line: NVS_NR_mERa: NovaScreen (NVS) Nuclear Receptor Binding Assay for mouse Estrogen Receptor alpha (Era) (AID 2283378).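 Also: hit means loss of bound radioligand signal relative to DMSO.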 A digest of the protocol: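 Extracted mouse Era incubated with tritiated or iodinated radioligand plus test chemical, 18 h. Bound fraction separated on filters, counted by scintillation. DMSO = negative control/baseline; duplicate single-point at 25 uM, then concentration-response follow-up.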

The target of test [2] is Estrogen receptor beta (Homo sapiens) (UniProt Q92731). The experiment in a line: OT_ER_ERbERb_1440: Odyssey Thera (OT) 24-hour HEK293T Protein-Complementation Assay for Estrogen Receptor-beta/-beta Homodimer (AID 2283380).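 Also: fluorescence gain from ER beta LBD homodimer complementation read by laser scanning cytometry; scored as signal increase over DMSO baseline for both agonists and antagonists.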 The essentials: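 Fluorescence increase, nuclear for agonists or whole-cell for antagonists, relative to DMSO vehicle, quantified by laser scanning cytometer after fixation and Draq5 staining. Readout from 24 h treatment of HEK293T cells carrying complementation-paired ER beta LBD (aa 310-547).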

For test [3], the target named is Retinoic acid receptor RXR-alpha (Homo sapiens) (UniProt P19793). Briefly: OT_NURR1_NURR1RXRa_0480: Odyssey Thera (OT) 8-hour HEK293T Protein Complementation Assay for Nurr1/retinoid X receptor (RXR) (AID 2283385). The essentials: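 Interaction of bait and prey reconstitutes a functional reporter, whose fluorescence was measured in HEK293T cells dosed with compound for 8 hours. Signal gain relative to DMSO defined the single endpoint.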

Test [4] shares this target. Briefly: OT_NURR1_NURR1RXRa_1440: Odyssey Thera (OT) 24-hour HEK293T Protein Complementation Assay for Nurr1/retinoid X receptor (RXR) (AID 2283386). A digest of the protocol: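 Steps: fragment-tagged Nurr1 and RXRα expressed in HEK293T; compounds added; after 24 h, complemented reporter quantified by fluorescence intensity; signal increase over DMSO fitted as the single endpoint.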

Test [5] concerns the target Estrogen receptor (Homo sapiens) (UniProt P03372). Briefly: OT_ERa_GFPERaERE_0480: Odyssey Thera (OT) 8-hour HeLa Transcription Induction Assay for Estrogen Receptor (AID 2283381; active = hit-call score of the fitted dose curve at least 0.9, where 1 is the maximum; inactive = score below 0.9). A digest of the protocol:
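Human cervical HeLa cells were treated for 8 hours, after which ERE-driven GFP induction was measured by fluorescence microscopy; increases over DMSO baseline defined activity.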

In test [6] the target is Peroxisome proliferator-activated receptor gamma (Homo sapiens) (UniProt P37231). Briefly: OT_PPARg_PPARgSRC1_0480: Odyssey Thera (OT) 8-hour Protein-Complementation Assay for Peroxisome Proliferator-activated Receptor Gamma / SRC-1 Co-activator (AID 2283387).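 Also: nuclear to cytoplasmic split Venus YFP fluorescence ratio reporting PPARg SRC-1 interaction.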 The essentials:
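HEK293T transiently transfected with PPARg and SRC-1 fused to Venus YFP fragments, compounds 8 h at 37C. Fixed, Draq5-stained cells imaged; nuclear/cytoplasmic 488 nm fluorescence ratio over at least 350 cells per image; gain fitted versus DMSO.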

Test [7] has as its target Agonist Androgen Response Element (ARE), AR (gene 367) (UniProt P10275). The experiment in a line: OT_AR_ARELUC_AG_1440: Odyssey Thera (OT) 24-hour CHO-K1 Luciferase Assay for Agonist Androgen Response Element (ARE) (AID 2283379). A digest of the protocol:
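Readout: luciferase bioluminescence from CHO-K1 ARE-luc cells, measured 24 h post-dosing; agonism = increased mean luminescence vs DMSO controls, fitted in positive direction.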

The target of test [8] is Estrogen receptor (Homo sapiens) (UniProt P03372). The experiment in a line: OT_ERa_GFPERaERE_0120: Odyssey Thera (OT) 2-hour HeLa Transcription Induction Assay for Estrogen Receptor (AID 2283382). A digest of the protocol:
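Cells (human cervical HeLa) receive compound, incubate 2 hours, then are imaged for fluorescent reporter induction. Images are quantified by high content analysis, and activity is fitted as gain of signal against DMSO.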

For test [9], the target named is Bile acid receptor (Homo sapiens) (UniProt Q96RI1). Briefly: OT_FXR_FXRSRC1_0480: Odyssey Thera (OT) 8-hour HEK293T Protein-Complementation Assay for Farnesoid X receptor/SRC-1 Co-activator (AID 2283383). A digest of the protocol: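 PCA, HEK293T, 8 h compound exposure; FXR–SRC-1 binding reconstitutes split reporter; fluorescence intensity; positive-direction fit vs DMSO.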

The target is the same in test [10]. The experiment in a line: OT_FXR_FXRSRC1_1440: Odyssey Thera (OT) 24-hour HEK293T Protein-Complementation Assay for Farnesoid X receptor/SRC-1 Co-activator (AID 2283384). The essentials:
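Measures ligand-driven FXR–SRC-1 co-activator recruitment in HEK293T via fragment complementation, fluorescence intensity at 24 h. DMSO served as negative control and baseline for gain-of-signal fitting.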

Sequence of Peroxisome proliferator-activated receptor gamma (Homo sapiens) (P37231 whole entry, looked up, the tested form may be a part): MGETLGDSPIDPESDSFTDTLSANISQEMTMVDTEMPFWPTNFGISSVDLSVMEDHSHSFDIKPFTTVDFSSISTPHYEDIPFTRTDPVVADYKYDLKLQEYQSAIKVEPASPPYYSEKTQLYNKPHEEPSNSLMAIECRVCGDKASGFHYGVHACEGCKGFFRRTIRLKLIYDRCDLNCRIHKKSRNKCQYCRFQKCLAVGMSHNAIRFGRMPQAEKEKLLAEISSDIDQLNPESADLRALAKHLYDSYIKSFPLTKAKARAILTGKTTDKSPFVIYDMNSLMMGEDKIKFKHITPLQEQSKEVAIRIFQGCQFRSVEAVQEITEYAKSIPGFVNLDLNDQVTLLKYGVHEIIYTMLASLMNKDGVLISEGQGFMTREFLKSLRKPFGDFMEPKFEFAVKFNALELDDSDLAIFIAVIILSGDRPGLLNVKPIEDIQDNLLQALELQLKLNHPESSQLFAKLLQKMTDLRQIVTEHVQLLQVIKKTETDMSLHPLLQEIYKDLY
Sequence of Retinoic acid receptor RXR-alpha (Homo sapiens) (P19793 whole entry, looked up): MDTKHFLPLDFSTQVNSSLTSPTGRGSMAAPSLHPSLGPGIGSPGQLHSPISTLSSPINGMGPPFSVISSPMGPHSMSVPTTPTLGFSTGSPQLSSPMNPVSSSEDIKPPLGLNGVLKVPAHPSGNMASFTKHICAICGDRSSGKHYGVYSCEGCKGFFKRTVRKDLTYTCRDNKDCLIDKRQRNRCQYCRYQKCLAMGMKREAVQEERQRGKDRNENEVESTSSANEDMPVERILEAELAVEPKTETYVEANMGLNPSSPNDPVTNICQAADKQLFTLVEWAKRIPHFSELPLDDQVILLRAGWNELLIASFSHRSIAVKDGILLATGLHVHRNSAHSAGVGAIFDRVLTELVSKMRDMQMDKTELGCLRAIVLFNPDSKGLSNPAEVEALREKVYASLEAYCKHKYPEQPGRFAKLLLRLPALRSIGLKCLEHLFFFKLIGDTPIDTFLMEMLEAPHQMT
Sequence of mouse Estrogen Receptor alpha (Era), Esr1 (gene 13982) (P19785 whole entry, looked up): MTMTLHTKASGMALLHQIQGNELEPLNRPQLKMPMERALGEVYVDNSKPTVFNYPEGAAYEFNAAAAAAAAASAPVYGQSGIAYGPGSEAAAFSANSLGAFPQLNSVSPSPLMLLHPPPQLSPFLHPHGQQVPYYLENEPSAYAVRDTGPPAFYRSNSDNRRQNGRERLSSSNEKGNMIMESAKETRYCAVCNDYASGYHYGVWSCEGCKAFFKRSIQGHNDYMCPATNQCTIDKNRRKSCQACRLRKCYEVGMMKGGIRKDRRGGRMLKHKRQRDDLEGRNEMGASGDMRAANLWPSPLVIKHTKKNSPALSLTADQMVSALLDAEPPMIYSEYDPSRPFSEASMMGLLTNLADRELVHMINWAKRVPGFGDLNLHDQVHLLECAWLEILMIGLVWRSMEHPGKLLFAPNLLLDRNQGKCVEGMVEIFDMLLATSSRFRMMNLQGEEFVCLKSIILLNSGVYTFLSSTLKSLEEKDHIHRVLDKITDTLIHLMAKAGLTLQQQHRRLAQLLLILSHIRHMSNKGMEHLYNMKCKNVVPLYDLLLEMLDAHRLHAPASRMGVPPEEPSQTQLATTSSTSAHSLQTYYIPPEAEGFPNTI
Sequence of Bile acid receptor (Homo sapiens) (Q96RI1 whole entry, looked up): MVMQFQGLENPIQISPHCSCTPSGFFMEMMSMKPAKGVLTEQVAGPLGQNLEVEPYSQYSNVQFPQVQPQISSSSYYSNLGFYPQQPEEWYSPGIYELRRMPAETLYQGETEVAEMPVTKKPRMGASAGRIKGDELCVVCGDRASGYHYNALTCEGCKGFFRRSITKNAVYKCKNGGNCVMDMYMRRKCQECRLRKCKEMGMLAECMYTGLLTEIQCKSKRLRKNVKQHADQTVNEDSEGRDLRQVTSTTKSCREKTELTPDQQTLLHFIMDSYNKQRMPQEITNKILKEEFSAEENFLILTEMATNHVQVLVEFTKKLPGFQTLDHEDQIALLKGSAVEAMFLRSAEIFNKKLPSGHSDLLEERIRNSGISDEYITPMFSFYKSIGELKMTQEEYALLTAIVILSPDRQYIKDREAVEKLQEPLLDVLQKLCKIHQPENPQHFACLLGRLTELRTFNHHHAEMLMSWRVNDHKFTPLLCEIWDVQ
Sequence of Agonist Androgen Response Element (ARE), AR (gene 367) (P10275 whole entry, looked up): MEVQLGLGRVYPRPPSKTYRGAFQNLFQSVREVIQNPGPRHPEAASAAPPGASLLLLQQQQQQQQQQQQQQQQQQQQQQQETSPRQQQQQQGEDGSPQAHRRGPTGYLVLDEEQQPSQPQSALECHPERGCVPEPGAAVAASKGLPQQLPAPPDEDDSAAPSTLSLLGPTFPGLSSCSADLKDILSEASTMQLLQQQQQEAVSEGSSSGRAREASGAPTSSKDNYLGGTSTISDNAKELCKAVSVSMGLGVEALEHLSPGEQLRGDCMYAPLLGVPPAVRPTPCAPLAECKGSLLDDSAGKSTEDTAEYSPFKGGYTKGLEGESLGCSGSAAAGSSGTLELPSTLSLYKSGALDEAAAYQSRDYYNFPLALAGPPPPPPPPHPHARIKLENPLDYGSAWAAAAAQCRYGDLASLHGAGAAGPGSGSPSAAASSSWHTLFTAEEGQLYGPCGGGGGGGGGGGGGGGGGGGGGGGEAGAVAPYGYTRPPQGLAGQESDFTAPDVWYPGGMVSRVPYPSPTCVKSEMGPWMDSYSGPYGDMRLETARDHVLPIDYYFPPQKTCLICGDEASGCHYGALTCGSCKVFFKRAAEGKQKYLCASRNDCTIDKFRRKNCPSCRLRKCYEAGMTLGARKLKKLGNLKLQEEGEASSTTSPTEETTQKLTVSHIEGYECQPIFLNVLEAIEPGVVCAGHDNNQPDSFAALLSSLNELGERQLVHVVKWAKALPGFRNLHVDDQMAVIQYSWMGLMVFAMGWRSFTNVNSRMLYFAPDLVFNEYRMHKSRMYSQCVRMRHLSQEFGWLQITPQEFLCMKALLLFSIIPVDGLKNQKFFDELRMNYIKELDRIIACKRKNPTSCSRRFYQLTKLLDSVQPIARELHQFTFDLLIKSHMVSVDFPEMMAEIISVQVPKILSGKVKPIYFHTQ
Sequence of Estrogen receptor beta (Homo sapiens) (Q92731 whole entry, looked up, the tested form may be a part): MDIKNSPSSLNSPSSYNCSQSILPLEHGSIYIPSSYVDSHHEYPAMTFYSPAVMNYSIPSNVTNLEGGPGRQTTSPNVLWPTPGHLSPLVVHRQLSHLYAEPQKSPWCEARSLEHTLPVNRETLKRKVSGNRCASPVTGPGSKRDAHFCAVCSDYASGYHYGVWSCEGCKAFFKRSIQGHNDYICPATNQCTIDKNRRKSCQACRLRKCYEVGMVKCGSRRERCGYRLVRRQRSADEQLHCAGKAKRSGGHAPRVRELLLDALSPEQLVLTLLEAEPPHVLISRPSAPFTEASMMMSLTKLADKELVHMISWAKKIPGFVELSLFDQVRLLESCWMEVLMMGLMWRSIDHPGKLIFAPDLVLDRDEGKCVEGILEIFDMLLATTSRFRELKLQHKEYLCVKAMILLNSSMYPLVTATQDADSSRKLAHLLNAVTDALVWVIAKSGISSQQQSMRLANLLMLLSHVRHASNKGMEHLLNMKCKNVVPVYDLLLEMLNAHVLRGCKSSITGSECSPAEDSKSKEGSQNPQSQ
Sequence of Estrogen receptor (Homo sapiens) (P03372 whole entry, looked up): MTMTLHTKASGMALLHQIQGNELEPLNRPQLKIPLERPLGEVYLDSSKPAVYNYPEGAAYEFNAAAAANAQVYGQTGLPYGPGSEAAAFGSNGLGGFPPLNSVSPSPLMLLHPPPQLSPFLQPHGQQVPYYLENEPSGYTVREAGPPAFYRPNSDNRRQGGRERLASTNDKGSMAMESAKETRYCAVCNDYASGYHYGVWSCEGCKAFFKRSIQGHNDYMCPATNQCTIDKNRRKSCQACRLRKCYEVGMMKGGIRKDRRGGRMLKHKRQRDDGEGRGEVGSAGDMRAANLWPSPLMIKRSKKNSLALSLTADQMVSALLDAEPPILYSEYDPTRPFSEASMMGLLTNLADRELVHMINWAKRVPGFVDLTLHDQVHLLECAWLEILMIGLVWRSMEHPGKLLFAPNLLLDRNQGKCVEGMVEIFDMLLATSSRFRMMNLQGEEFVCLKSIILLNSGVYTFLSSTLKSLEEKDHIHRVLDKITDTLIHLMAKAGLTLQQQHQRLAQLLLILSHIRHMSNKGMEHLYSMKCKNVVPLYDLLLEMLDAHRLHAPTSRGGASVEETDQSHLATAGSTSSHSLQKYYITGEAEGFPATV

`C[C@]12CC[C@H](O)CC1=CC[C@@H]1[C@@H]2CC[C@]2(C)C(=O)CC[C@@H]12`: the AC50 is 2.17 µM (active) in test [1] and 3.34 µM (active) in test [2]. Further, the result in [3] and in test [4] was inactive.

With `CCC[CH2][Sn]([CH2]CCC)([CH2]CCC)[O]C(=O)c1ccccc1`, the outcome in test [1], in test [5], in test [4] and in test [6] was inactive.

Turning to `COP(=S)(OC)Oc1ccc(Sc2ccc(OP(=S)(OC)OC)cc2)cc1`, the molecule was called inactive in test [7], in test [5], in [8] and in test [3]. Further, the AC50 in test [2] is 33.8 µM (active).

`Cc1ccc2ccccc2c1C`: the call in test [7], in test [2], in test [5], in [8] and in test [6] was inactive.

Consider `CC(C)(c1ccccc1)c1ccc(O)c(C(C)(C)c2ccccc2)c1`, for which the call in test [1], in test [2], in test [5] and in [8] was inactive.

For the molecule `C=CC#N`, the call in test [1], in test [2], in test [5], in [3] and in test [6] was inactive.

In the case of `Fc1ccc(C2(Cn3cncn3)OC2c2ccccc2Cl)cc1` (centres undefined), the molecule was classed as inactive in test [1], in [5], in test [8], in [9], in test [3] and in test [4]. Besides, the AC50 in [2] was 19.2 µM (active); in test [10] it was 18.9 µM (active).

Take `Cl/C=C/Cl`: the outcome in test [1], in test [5], in test [8], in test [3] and in test [4] was inactive.

For `Clc1ccc(COC(Cn2ccnc2)c2ccc(Cl)cc2Cl)cc1` (centres undefined), the outcome in [1], in test [2], in [8] and in [6] was inactive. Further, the AC50 in test [5] was 63.8 µM (active); in test [3] it was 11.2 µM (active); in [4], 11.6 µM (active).

As to `CCOC(=O)Nc1cccc(OC(=O)Nc2ccccc2)c1`, the result in test [1], in test [2], in [5], in test [8], in [3] and in [4] was inactive. In addition, the molecule was called inactive in test [6].

Take `O=C1CCCN1`: the molecule was classed as inactive in test [1], in test [5], in test [8], in [10] and in test [4].

`ClCC(Cl)CCl`: the result in [1], in test [3] and in [4] was inactive.

Regarding `NNC(=S)NN`, the AC50 in test [1] was 0.0993 µM (active). The result in [2], in test [5], in test [8], in [4] and in [6] was inactive.

Take `O=C(CCl)CCl`: the result in [1] was inactive.

For `CC1(C)CCC(Cc2ccc(Cl)cc2)C1(O)Cn1cncn1` (centres undefined), the result in test [1], in test [5], in test [8], in [3] and in [4] was inactive. Further, the AC50 in test [9] was 24.3 µM (active); in [10], 31.6 µM (active).

For the molecule `Cc1ccccc1C(=O)Nc1cccc(OC(C)C)c1`, the outcome in [7], in [2], in test [5], in test [8] and in test [3] was inactive.

With `CCN1CCC2(CC1)COc1cc3c(cc12)N(C(=O)c1ccc(-c2ccc(-c4nnc(C)o4)cc2C)cc1)CC3`, in test [1], the concentration at half-maximal activity (AC50) was 0.174 µM (active). Moreover, the call in test [7], in test [2], in test [5] and in [8] was inactive.

Take `CC(C)(C)CC(C)(C)c1ccc(O)cc1`: the result in [7] was inactive. Besides, the AC50 in [2] was 1.04 µM (active) and 593 nM (active) and 1.02 µM (active); in test [9], 11.2 µM (active); in test [3], 11.3 µM (active) and 11.2 µM (active); in test [4] it was 11.2 µM (active).

For `O=[N+]([O-])c1ccc(O)c([N+](=O)[O-])c1`, the call in test [7], in test [2], in test [5], in [8], in [3] and in [6] was inactive.

Consider `C=CC(=O)OCCCCCC(C)C`, for which the call in [1], in test [7], in [2], in [5], in test [8] and in test [9] was inactive. Moreover, the molecule was classed as inactive in test [10] and in [6].

For the molecule `C[C@H]1CCCC(=O)CCC/C=C/c2cc(O)cc(O)c2C(=O)O1`, the AC50 in [2] is 0.0449 µM (active); in [5], 0.103 µM (active); in [8] it was 0.0915 µM (active). Further, the result in test [6] was inactive.

Take `CCC(C)(C)c1ccc(O)c(C(C)(C)CC)c1`: the result in test [2], in test [5], in test [8] and in test [6] was inactive.

For `O=S(=O)(c1ccc(Cl)cc1)c1ccc(Cl)cc1`, the result in test [2], in [5], in test [8] and in test [4] was inactive.

`Clc1ccc(C2(Cn3cncn3)CC(Br)CO2)c(Cl)c1` (centres undefined): the call in [2], in test [5], in [8], in test [9], in test [10] and in [3] was inactive. Moreover, the outcome in test [4] and in test [6] was inactive.

Regarding `COc1ccc(C=O)cc1OC`, the call in [2], in [5], in test [8], in [3] and in test [4] was inactive.

For the molecule `O=C1C(Cl)=C(Cl)C(=O)c2ccccc21`, the result in test [2], in test [5] and in test [8] was inactive. Moreover, the AC50 in [3] is 11.4 µM (active).

Take `BrCCBr`: the result in test [2], in test [5], in test [8], in [3], in test [4] and in [6] was inactive.

On to `CC(C)C1CCC(Cc2ccc(Cl)cc2)C1(O)Cn1cncn1` (centres undefined), for which the molecule was called inactive in [2] and in test [5]. Besides, the AC50 was 90.2 µM (active) in test [8] and 11.2 µM (active) in test [10].

With `CC(C)c1cccc(C(C)C)c1O`, the outcome in [2], in [5], in [8], in [3] and in [4] was inactive.

With `CNC(=O)O/N=C/C(C)(C)S(C)=O` (centres undefined), the result in test [2], in test [5], in [8], in test [9], in test [3] and in [4] was inactive. The result in test [6] was inactive.

As to `O=c1[nH]c(=O)[nH]c(=O)[nH]1`, the AC50 in test [7] is 17.2 µM (active). Also, the molecule was called inactive in test [2] and in test [4].

Consider `COC(=O)c1sccc1S(=O)(=O)NC(=O)Nc1nc(C)nc(OC)n1`, for which the molecule was classed as inactive in test [2], in [5], in test [8], in test [4] and in test [6].

As usually defined, the AC50 is the midpoint of the concentration-response curve, whichever way the signal moves.
